Potency and viability change, negative = cytotoxic data for 40 compounds are collected here from PubChem BioAssay (Tox21).

Inconclusive results are not listed. Where a call stands in place of a potency, no number is given. Active and inactive are the calls of the source. Calls follow the shape of the dose curve; as a rule, active = well fitted cell-killing curve with a large enough effect in the repeat runs; inconclusive = weak or mixed curves, or effect the other way; inactive = flat fitted curve, though single readings scatter.
Potency is read from the fitted curve at half-maximal effect.

The nature of the experiment: qHTS assay to identify small molecule antagonists of the androgen receptor (AR) signaling pathway using the MDA cell line - cell viability counter screen (AID 743041; also: nearly all actives have a fitted effect of over 45% in size). The following applies: MDA-kb2 viability, CellTiter-Fluor, 16 h, cells co-treated with R1881 androgen agonist; series mostly up to 70.3 µM. The text has this: National Center for Advancing Translational Sciences [NCATS]
NIH Chemical Genomics Center [NCGC]
U.S. Environmental Protection Agency [EPA]
National Institutes of Environmental Health Sciences [NIEHS]
National Toxicology Program [NTP]
U.S. Food and Drug Administration [FDA]
Androgen receptor (AR), a nuclear hormone receptor, plays a critical role in AR-dependent prostate cancer and other androgen related diseases. Endocrine disrupting chemicals (EDCs) and their interactions with steroid hormone receptors like AR may cause disruption of normal endocrine function as well as interfere with metabolic homeostasis, reproduction, developmental and behavioral functions. To identify the compounds that inhibit AR signaling, MDA-kb2 AR-luc cell line (from ATCC, deposited by Wilson et al.) was used to screen the Tox21 10K compound library. MDA-kb2 AR-luc cell line is human breast carcinoma cell line that was stably transfected with a luciferase reporter gene under control of the MMTV promoter containing response elements for both androgen receptor (AR) and glucocorticoid receptor (GR). The cytotoxicity of the Tox21 compound library against the MDA-kb2 AR-luc cell line was tested in parallel by measuring the cell viability using CellTiter-Fluor assay (Promega, Madison, WI) in the same wells.
Tox21 Assay Protocol Summary:
MDA-kb2 AR-luc cells were dispensed at 3,000 cells/4 uL/well of culture medium into white wall/solid-bottom 1536-well plates using a Multidrop Combi (ThermoFisher Scientific, Waltham, MA) dispenser. After the assay plates were incubated at a 37C and 0% CO2 for 5 hr, 23 nL of compounds dissolved in DMSO, positive controls or DMSO only was transferred to the assay plate by a Pintool station (Kalypsys, San Diego, CA), followed by addition of 1 uL of agonist (R1881) in culture medium using a Bioraptr Flying Reagent Dispenser (FRD) workstation (Beckman Coulter, Indianapolis, IN, USA). The plates were incubated at a 37C and 0% CO2 for 16 h. After 15.5 h incubation, 1uL of CellTiter-Fluor reagent (Promega) was added using a Bioraptr FRD to each plate for measuring cytotoxicity. The fluorescence intensity was quantified on a ViewLux plate reader (PerkinElmer, Shelton, CT) following 30 min incubation at 37C and 0% CO2.
On the technique in general: qHTS replaces the single test concentration by a dilution series.
On to `CCCOCC(C)OCC(C)O` (stereo not given), for which the Potency entry was “inactive”.
In the case of `CCOC(=O)Nc1ccc2c(c1)N(C(=O)CCN1CCOCC1)c1ccccc1S2`, the Potency entry is “inactive”.
With `CCOC(=O)Cn1c(=O)sc2cccc(Cl)c21`, the Potency result was “inactive”.
For `CN(C)C(=O)C(CCN1CCC(O)(c2ccc(Cl)cc2)CC1)(c1ccccc1)c1ccccc1`, the Potency was 24.8 µM (active).
In the case of `COc1ccc(N=[N+]([O-])c2ccc(OC)cc2)cc1`, the Potency result was “inactive”.
As for `CC(C)=CC(=O)O`, the Potency entry is “inactive”.
Turning to `NC(N)=NS(=O)(=O)c1ccc(N)cc1`, the Potency result is “inactive”.
The same measure, in the same setting: the value for `COC[C@H](c1ccc(C(F)(F)F)cc1)N1CCN(C2(C)CCN(C(=O)c3c(C)ncnc3C)CC2)C[C@H]1C` was “inactive”.
With `CCCc1ccc(N)cc1`, the Potency result was “inactive”.
Still for that read-out and setting: the value for `CCCCCN(CCCCC)C(=O)C(CCC(=O)O)NC(=O)c1ccc(Cl)c(Cl)c1` (stereo not given) was “inactive”; that for `Cc1ccc(N)cc1[N+](=O)[O-]` was “inactive”.
`CCCCOCC(C)OCC(C)O` (stereo not given): the Potency entry is “inactive”.
Regarding `NCCN1CCNC1=O`, the Potency result was “inactive”.
Consider `COc1ccc(COC=O)cc1`, for which the Potency entry was “inactive”.
Same read-out and setting: the value for `NS(=O)(=O)c1cc2c(cc1C(F)(F)F)NC(Cc1ccccc1)NS2(=O)=O` (stereo not given) was “inactive”; that for `CN(C)N=Nc1ccccc1` was “inactive”.
Consider `CC(C)[C@H](N)C(=O)OCCOCn1cnc2c(=O)[nH]c(N)nc21`, for which the Potency result was “inactive”.
For the compound `CCCCCOC(=O)Nc1nc(=O)n([C@@H]2O[C@H](C)[C@@H](O)[C@H]2O)cc1F`, the Potency entry is “inactive”.
In the case of `CC(C)(O)Cc1ccccc1`, the Potency result was “inactive”.
For the compound `CSc1nc(NC2CC2)nc(NC(C)(C)C)n1`, the Potency result is “inactive”.
With `OCC(CO)(CO)COCC(CO)(CO)CO`, the Potency entry was “inactive”.
For `O=Cc1ccccc1[N+](=O)[O-]`, the Potency result was “inactive”.
In the case of `CCC(C)(C)C1CCC(OC)CC1` (stereo not given), the Potency result is “inactive”.
With `CCCCCC[C@@H](CCC)C(=O)O`, the Potency entry is “inactive”.
Consider `C=CCSCC1Nc2cc(Cl)c(S(N)(=O)=O)cc2S(=O)(=O)N1` (stereo not given), for which the Potency entry is “inactive”.
For the compound `OCCN1C[C@H](O)[C@@H](O)[C@H](O)[C@H]1CO`, the Potency result was “inactive”.
As for `Oc1ccc2c(c1)OC[C@@H](N1CCC(O)(c3ccc(F)cc3)CC1)[C@H]2O`, the Potency result was “inactive”.
As for `CCCCCCCCN(C)CCCCCCCC`, the Potency entry was “inactive”.
In the case of `O=[N+]([O-])c1ccc(Oc2ccc([N+](=O)[O-])cc2)cc1`, the Potency result is “inactive”.
On to `CCN1CCN(c2cc3c(cc2F)c(=O)c(C(=O)O)cn3C2CC2)CC1`, for which the Potency entry was “inactive”.
Consider `Cn1ccc2cc3c(cc21)CCN3C(=O)Nc1cccnc1`, for which the Potency entry was “inactive”.
Same read-out and setting: the value for `CCCCC1CCCCC(=O)O1` (stereo not given) was “inactive”.
Same read-out and setting: the value for `C/C=C1\C(=O)C[C@H]2[C@@H]3CCC4=CC(=O)CC[C@]4(C)[C@H]3CC[C@]12C` was “inactive”.
As for `FC(F)(F)C(F)(F)C(F)(F)C(F)(F)C(F)(F)C(F)(F)C(F)(F)C(F)(F)C(F)(F)C(F)(F)F`, the viability change, negative = cytotoxic is 6.81% [at 8.47 µM] (inactive).
Regarding `C#CC(C)(O)CC(C)C` (stereo not given), the Potency entry was “inactive”.
For `C#CC(O)CCCCC` (stereo not given), the Potency result was “inactive”.
The same measure, in the same setting: the value for `CCc1cc(S(=O)(=O)O)c2cc(C(C)C)cccc1-2` was “inactive”; that for `C1C2OC2C2C1C1CC2C2OC12` (stereo not given) was “inactive”.
On the same count and under the same terms, the value for `C=C(C)C1CC=C(C)C(O)C1` (stereo not given) was “inactive”; that for `CN(C)CCOC(c1ccc(Cl)cc1)c1ccccn1` (stereo not given) was “inactive”.
